Rtt109 HAT inh – inhibitors of Candida albicans Rtt109/Vps75 histone acetyltransferase; AID 540336; actives 0.16% (n = 330,000); Q5AAJ8; purified Rtt109/Vps75, ThioGlo CoA-SH fluorescence, 4 h; inhibition, % at 34.9 µM;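 active = inhibition of at least 50% in every replicate; inconclusive = best replicate reaches 50% inhibition but some replicates fall short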
Target sequence (Q5AAJ8 whole entry, looked up): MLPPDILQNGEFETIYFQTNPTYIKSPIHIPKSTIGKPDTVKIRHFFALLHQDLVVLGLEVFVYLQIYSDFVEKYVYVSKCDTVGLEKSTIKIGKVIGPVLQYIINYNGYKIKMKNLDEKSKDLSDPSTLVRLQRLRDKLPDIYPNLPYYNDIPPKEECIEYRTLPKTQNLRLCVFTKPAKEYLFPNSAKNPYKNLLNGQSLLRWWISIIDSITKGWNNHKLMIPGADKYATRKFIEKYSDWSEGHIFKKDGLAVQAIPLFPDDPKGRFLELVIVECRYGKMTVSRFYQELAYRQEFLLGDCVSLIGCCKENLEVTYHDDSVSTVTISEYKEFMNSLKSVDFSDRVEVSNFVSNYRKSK
ALR inh – blocks human ALR sulfhydryl oxidase activity | purified ALR, DTT oxidation, H2O2 HRP-luminol luminescence | inhibition, % (no concentration beside the values) | actives 3.8% (n = 290,000);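 active = mean replicate inhibition above about 79%, with every replicate also reaching it, limit read from the data; inconclusive = only one of the two criteria met; inactive = mean below limit and not every replicate reaching it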
Efflux pump mplx – blocks antifungal efflux pumps in multiplex yeast assay; S. cerevisiae Candida pump triplex, Nile Red efflux; inhibition, % at 10 µM; actives 0.44% (n = 330,000);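 active = plate passing quality check with inhibition over a set limit, or well fluorescence over plate mean plus 4 SD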;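 also: Nile Red retained in pooled yeast measured as flow cytometry median fluorescence; higher means more Nile Red kept so more efflux inhibition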
HDAC3 inh – human HDAC3 inhibition. actives 0.15% (n = 320,000). inhibition, % at 8.3 µM. O15379. recombinant HDAC3, fluorogenic peptide/trypsin coupled, fluorescence; in the data active = inhibition above about 26%, passing the limit was not always enough; inconclusive = no clear call, values can overlap the other calls
GRK2 aptamer HTS – blocks RNA aptamer binding to human GRK2; P25098; inhibition of aptamer binding, % at 10 µM; actives 0.59% (n = 330,000); bead flow cytometry, FAM-aptamer displacement from GRK2;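 active = inhibition of aptamer binding above 40%, roughly 3 SD of noise, on plates passing a quality check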;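 also: median bead fluorescence of bound FAM aptamer so fluorescent compounds give negative values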
Rce1 inh – inhibitors of yeast Ras-converting enzyme; calls only; yeast membranes, quenched prenylated peptide cleavage fluorescence; Q03530; actives 0.27% (n = 290,000);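 active = fall in fluorescence gain of 50% or more versus controls, with final raw signal at or below 3038400; inconclusive = same 50% fall but final raw signal above 3038400; inactive = fall in fluorescence gain under 50%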
Each line names hits and unclear results; the compound was inactive in the other large screens. Compounds with a hit are over-represented: about 4.5% of the library has one in this group of screens.

CN(CC(=O)Nc1ccc(OC(F)(F)F)cc1)C(=O)Cc1cccs1	none (no result: Rce1 inh)
COc1ccc(C(=O)OCC(=O)NCC2CCCO2)cc1 (stereo not drawn)	none
CN(CCc1ccccc1)C(=O)c1ccc(NC(=O)Cc2ccc(NC(=O)C3CCN(C(=O)c4ccccc4)CC3)cc2)cc1	none (no result: ALR inh, Efflux pump mplx, HDAC3 inh, GRK2 aptamer HTS, Rce1 inh)
O=C(O)c1ccccc1NC(=S)NC(=O)c1cccc2ccccc12	ALR inh 97.9
Cc1[nH]nc(-c2ccc(O)cc2O)c1Oc1ccccc1	ALR inh 98.4
O=C(COC(=O)c1cc(S(=O)(=O)N2CCOCC2)ccc1Cl)NCc1ccccc1	none (no result: ALR inh, Rce1 inh)
CC(C)c1c(O)nc(SCC(=O)Nc2ccc3c(c2)CCC3)[nH]c1=O	ALR inh 98.9
N#Cc1c(N)nc2c(c1-c1ccc(F)cc1)c(=O)nc1sccn12	none
O=C(CSc1ncnc2ccccc12)Nc1cccc(S(=O)(=O)N2CCCC2)c1	ALR inh 99.3
O=C(c1ccco1)N1CCN=C1SCc1ccccc1F	ALR inh 95
C=CCOCCN(CC)CC	none
COc1ccc(/C=C(/C#N)C(=O)Nc2ccc(O)cc2)cc1C(=O)O	ALR inh 99
Cc1ccc(C(=O)NCC(=O)NCC(c2ccco2)N2CCCCC2)cc1C (stereo not drawn)	Rtt109 HAT inh 56 (no result: ALR inh, Efflux pump mplx, HDAC3 inh, GRK2 aptamer HTS, Rce1 inh)
CSc1nnc(-c2cc3c(s2)-c2ccccc2CC3)o1	none
O=C(COC(=O)CNC(=O)c1cccc(OC(F)F)c1)NNC(=O)c1ccccc1	none (no result: Rce1 inh)
O=C(NC1CCN(Cc2ccc(Cl)cc2Cl)CC1)c1ccccc1	none (no result: ALR inh)
Cc1cccc(CSc2ccc(-c3ccco3)nn2)c1	ALR inh 98
CC(=O)N1CCN(c2ccc(NCc3ccc(C)s3)cc2)CC1	ALR inh 99
O=C(O)[C@@H]1[C@@H]2C[C@@H]2CN1c1ncccc1[N+](=O)[O-]	none
Cn1nccc1C(=O)Oc1ccc(/C=N/NC(=O)c2ccccc2O)cc1	ALR inh 93.5
Cc1ccc(NC(=O)CN2CCN(C)CC2)cc1S(=O)(=O)N1CCOCC1	none
COc1ccc(N2C(=O)CSC23C(=O)N2CCCc4cccc3c42)cc1 (stereo not drawn)	none
CCCCN(C)CCCNC(=O)c1cccc(N2CCCC2=O)c1	none
C/C(=C\C(=O)OCC(=O)NCc1ccccc1)C(=O)OCC(=O)NCc1ccccc1	GRK2 aptamer HTS 80
O=C(c1cccs1)N1CCN=C1SCc1cccnc1	ALR inh 99
c1ccc2c(c1)CCN(c1nc3ccccc3n3cnnc13)C2	none
CCOc1ccc(CC(C(N)=O)C(N)=O)cc1	none
CS(=O)(=O)c1ccc(-c2sc3ccccc3c2C(=O)NCCCN2CCOCC2)cc1	none (no result: ALR inh, HDAC3 inh, Rce1 inh)
CC(CCc1ccccc1)NC(=O)COC(=O)c1cccnc1Cl (stereo not drawn)	none (no result: Rce1 inh)
CC(C)c1ccc(NC2CCCN(C(=O)CSc3nncn3C)C2)cc1 (stereo not drawn)	ALR inh 90.8
CC(=O)N1CCN(c2ccc(NCc3cccs3)cc2)CC1	ALR inh 99 (no result: Rce1 inh)
CCOc1cc(/C=C2/C(=O)NN(c3cccc(Cl)c3)C2=O)ccc1O	ALR inh 98
CCn1c(-c2ccccc2)csc1=Nc1ccc(O)cc1	ALR inh 98.9
Oc1c(Cl)cc(Cl)cc1C=Nc1ccc(N2CCOCC2)cc1	none
N#CCCN(Cc1ccccc1)C(=O)c1nccnc1C(=O)O	none (no result: ALR inh)
Cc1cc2c(N=O)c(NO)ccc2[nH]1	ALR inh 78.9
Cc1occc1C(=O)N1CCCC(Nc2ccc(F)cc2)C1 (stereo not drawn)	ALR inh 98
Cc1nn(C(=O)Cn2ccc([N+](=O)[O-])n2)c(C)c1Cl	none
CNC(=O)[C@H]1O[C@@H](n2cnc3c(NCc4cccc(I)c4)ncnc32)[C@H](O)[C@@H]1O	ALR inh 81.7 (no result: Rce1 inh)
O=C(c1cccc(S(=O)(=O)Nc2ccc(Br)cc2)c1)N1CCCC1	none
CC(=O)c1cccc(NC(=O)N2C3CCC2CC(NC(=O)C2CC2)C3)c1 (stereo not drawn)	none
O=C(NCCc1ccccc1)C1CCCN(S(=O)(=O)c2cnc[nH]2)C1 (stereo not drawn)	ALR inh 87
Cc1ccc(N2CCN(C(=O)CNS(=O)(=O)c3ccc(Br)s3)CC2C)cc1 (stereo not drawn)	ALR inh 98
C(=C\c1ccco1)/c1ccc2ccccc2n1	none (no result: Rtt109 HAT inh)
COC(=O)c1sccc1NC(=O)c1cc2c(s1)CCCC2	none
CN(CCCNC(=O)c1ccccc1F)CCCNC(=O)c1ccccc1F	none
CCN(CC)c1ccc(NC(=O)COC(=O)/C=C/c2nc3ccccc3s2)cc1	ALR inh 99
N#C/C(=C\c1ccc(C#N)cc1)C(=O)c1ccccc1	ALR inh 93

Bioassay records (PubChem BioAssay)
